Assay results taken from PubChem BioAssay (NCI).
The panel holds about 83,000 compounds, 20% with a hit somewhere; the sample as a whole holds those more often.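 96-well plates, one dose, 48 hours. Percent growth reported; active if below 10.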 Values without a mark were called inactive. Activity calls are given as the source filed them.

These compounds were tested on CCRF-CEM leukemia (assay: NCI-60 one-dose screen, 48 h (100 = growth as untreated, 0 = no growth, -100 = all killed)). Details: 10 µM unless noted.

Row | SMILES | growth
1 | CCNCCNc1cc(C2CCCCC2)c(C#N)c2nc3ccccc3n12 | -28.6% (active)
2 | Nc1c(C(=O)Nc2ccncc2)sc2nc3c(cc12)C(O)CCC3 (stereo not drawn) | 94.6%
3 | C=CCN=c1sc2c(n1NC(=O)c1cc3ccc1CCc1ccc(cc1)CC3)C(=O)c1ccccc1C2=O | -3.65% (active)
4 | Cc1nc2sc(C(=O)Nc3cccc(Br)c3)c(N)c2cc1C(O)c1ccccc1 (stereo not drawn) | 15.7%
5 | Cc1cc(S(=O)(=O)/N=C(\N)n2nc(C)c(C)c2C)c(SCc2ccccc2)cc1Cl | 41.5%
6 | Oc1ccc(Cl)cc1/C=N\NC(=S)N/N=C/c1cc(Cl)ccc1O | 8.57% (active)
7 | O=C(/C=C/c1cccs1)Nc1ncc(Cc2ccccc2F)s1 | 14.4%
8 | COC(=O)CC[C@H](C)[C@H]1CC[C@H]2[C@@H]3CC[C@@H]4CC5(CC[C@]4(C)[C@H]3CC(=O)[C@]12C)Nc1ccccc1NC5=NC(C)(C)C (stereo partly drawn) | 54.7%
9 | CC1CCc2c(C(=O)Nc3ncc(Cc4cccc([N+](=O)[O-])c4)s3)csc2C1 (stereo not drawn) | 16.8%
10 | O=C1/C=C/[C@@H](O)[C@@H]2C[C@@H](O)C[C@H]2/C=C/CCC[C@H](CCc2ccccc2)O1 | 13.1%
11 | O=C(Nc1ccccc1O)c1ccc(CNC(=O)c2sccc2Nc2ccnc(C(F)(F)F)c2)cc1 | 10.8%
12 | COc1ccc(C(=O)/C=C/c2c(C(F)(F)F)nc3ccccn23)cc1OC | 14.9%
13 | CCC(=C(c1ccc(OCCN2CCCCC2)cc1)c1ccc(OCCN2CCCCC2)cc1)c1ccc(Cl)cc1 | -74.4% (active)
